Assay outcomes: PubChem BioAssay, National Center for Advancing Translational Sciences (NCATS)
LDHA inh = inhibitors of human lactate dehydrogenase A; activity change, % (values are at about 110 or 230 µM); purified LDHA, NADH/diaphorase-resazurin fluorescence; hits give low values; P00338; 0.15% of 480,000 active; AID 1347041; in the data active = activity change below about -30%; inconclusive = mostly about -25% to -30%
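Resorufin fluorescence (ex540/em590), read at 0 and 20 min after diaphorase/resazurin addition, reports the NADH left after a 5 min room-temperature reaction of 2 nM human LDH5 with 0.06 mM NADH and 0.2 mM pyruvate.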
TDP1 cell CPT = DT40-hTDP1 cell growth loss with CPT | chicken DT40 Tdp1-/-;hTDP1 cells + 20 nM CPT, ATP luminescence, 48 h | Potency, µM (highest dose often 46.2 µM), most hits filed as inhibitors | 12% of 420,000 active; also: nearly all actives have a fitted effect of over 55% in size
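Cell growth measured by CellTiter-Glo luminescence after a minimum 48 h, 37 C compound exposure with 20 nM CPT in Tdp1-knockout DT40 cells stably expressing hTDP1, seeded 400/well; qHTS titration format.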
RORgamma inh = ROR gamma (mouse) transcription inhibition; Potency, µM (titrated, usually from 53.6 µM), hits mostly inhibitors; AID 2551; 5.4% of 310,000 active; P51450; Drosophila S2 Gal4-RORgamma UAS-luciferase reporter, 20 h; also: nearly all actives have a fitted effect of over 60% in size
Target sequence (P51450 whole entry, looked up, the tested form may be a part): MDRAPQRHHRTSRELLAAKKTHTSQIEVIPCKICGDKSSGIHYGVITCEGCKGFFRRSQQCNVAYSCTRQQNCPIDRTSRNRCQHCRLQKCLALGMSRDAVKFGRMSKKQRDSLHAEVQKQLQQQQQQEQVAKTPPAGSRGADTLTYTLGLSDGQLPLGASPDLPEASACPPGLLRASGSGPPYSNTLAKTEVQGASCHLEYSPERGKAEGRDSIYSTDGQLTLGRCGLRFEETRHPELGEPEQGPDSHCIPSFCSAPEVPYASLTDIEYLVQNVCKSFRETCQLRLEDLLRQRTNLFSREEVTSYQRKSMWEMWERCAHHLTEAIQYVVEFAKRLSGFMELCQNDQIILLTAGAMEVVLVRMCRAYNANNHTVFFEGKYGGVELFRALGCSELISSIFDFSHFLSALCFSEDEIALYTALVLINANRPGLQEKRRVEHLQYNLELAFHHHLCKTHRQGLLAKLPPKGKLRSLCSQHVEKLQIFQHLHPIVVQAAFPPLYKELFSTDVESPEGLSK
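Drosophila Schneider cells stably carrying a metallothionein-driven Gal4 DBD–ROR gamma fusion and a UAS-Photinus luciferase reporter were exposed to compound for 1 hr, then induced with copper sulfate (700 uM final) for 20 hr at ambient temperature before luminescence reading.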
Gal4-VP16 FLuc = inhibits Gal4-VP16 luciferase reporter, ROR gamma counter-screen | Drosophila S2 Gal4-VP16 UAS-luciferase, luminescence, 20 h | Potency, µM (doses to about 53.6 µM), most hits filed as inhibitors | 3.5% of 310,000 active;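 also: Gal4-VP16 expression switched on by copper sulfate through the metallothionein promoter; nearly all actives have a fitted effect of over 50% in size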
IL1B secr inh = inflammasome signaling inhibition, IL-1 beta readout | THP-1 LPS/ATP IL-1B secretion, AlphaLISA, 16 h; hits give low values | activity change, % at 57.5 µM | 4.7% of 360,000 active | AID 743279; in the data active = activity change below about -50%; inconclusive = mostly about -30% to -49%
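THP-1 cells pretreated 1 hr with compounds (up to 57.5 uM final), then stimulated with LPS (250 ng/mL final) plus ATP (1.25 mM final); secreted IL-1B measured by AlphaLISA after 16 hr, decreased signal indicating inhibition.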
TDP1 cell noCPT = qHTS for Inhibitors of human tyrosyl-DNA phosphodiesterase 1 (TDP1): qHTS in cells in absence of CPT. DT40 Tdp1-/- hTDP1 cells, no CPT, ATP luminescence, 48 h. Potency, µM (top dose mostly 46.2 µM), actives largely listed as inhibitors. 15% of 420,000 active; also: nearly all actives have a fitted effect of over 55% in size
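Stably hTDP1-transfected Tdp1-null chicken DT40 cells were treated with library compounds minus camptothecin and grown for at least 48 hr at 37 °C, after which cellular ATP was quantified by luminescence.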
Numbers stand for hits; n = inactive; u = inconclusive; x = no result given; [ ] = dose if it differs, or a comment. Shown are actives, neighbours in structure and some others; about 18% of the full set was active somewhere. Unless noted, calls follow the shape of the dose curve; as a rule, active = well fitted curve in the direction sought with a large enough effect; inconclusive = small, poorly fitted or top-dose-only effect, or another doubt; inactive = no such curve, though single readings can be large; an effect the other way counts as inactive or inconclusive.

SMILES | LDHA inh | TDP1 cell CPT | RORgamma inh | Gal4-VP16 FLuc | IL1B secr inh | TDP1 cell noCPT
O=C(/C=C/c1cccnc1)c1cccc2ccccc12 | n | x | x | x | x | x
Fc1ccc(OCc2nc(CSc3ncc(-c4ccc(F)cc4)o3)cs2)cc1 | n | x | x | x | x | x
CCn1c(O)c(N=NC(=O)CNC(=O)Cc2ccccc2)c2ccccc21 | n | n | n | n | n | n
CCOc1cccc(C(=O)Nc2ccc3oc(=O)ccc3c2)c1 | n | x | x | x | x | x
CCOc1cccc2sc(N3CCN(C(=O)c4ccc5c(c4)CCCC5)CC3)nc12 | n | 18.4µM | x | x | x | 13µM
Cc1ccc(NC(=O)N2CC3CCCN3c3ccccc32)c(C)c1 (stereo not drawn) | n | 23µM | x | x | x | 18µM
NS(=O)(=O)c1ccc(N/N=C/c2cccc3ccccc23)c([N+](=O)[O-])c1 | n | x | x | x | x | x
O=[N+]([O-])c1cccc(-c2cnc3ccccc3n2)c1 | n | n | n | n | n | n
CC(Sc1nnc(N2CCCC2)n1-c1ccccc1Cl)c1nnc(-c2cccs2)o1 (stereo not drawn) | n | x | x | x | x | x
Cc1ccc(CCNC(=O)c2ccc(CSCc3ccccc3C)o2)cc1 | n | u | x | x | x | 16µM
CCOC(=O)c1c(NC(=O)CSc2ncnc3ccccc23)sc(C(C)=O)c1C | n | 8.2µM | n | n | n | 9.2µM
COc1ccccc1-c1c(C(F)(F)F)oc2cc(OCC(=O)OCC(C)C)ccc2c1=O | n | x | x | x | x | x
CN(C)c1ccc(/C=C/c2ccc3ncccc3c2)cc1 | n | u | x | x | x | u
O=C(O)c1ccccc1NC(=S)NC(=O)c1sc2ccccc2c1Cl | n | u | n | n | n | 16.4µM
Cc1cc(NCc2ccccn2)n2ncc(-c3ccccc3)c2n1 | n | 0.16µM | 0.089µM | 0.32µM | n | 0.15µM
CC(=O)N1CCCN(Cc2cn(-c3cccc(C)c3)nc2-c2cccc(F)c2)CC1 | n | u | n | n | n | 16.4µM
FC(F)(F)c1cnc(N/N=C/c2ccncc2)c(Cl)c1 | n | u | 12.6µM | u | n | u
COc1ccc(/C=N/NC(=O)c2cccc(NC(C)=O)c2)c(OC)c1 | n | n | n | n | n | n
CCCNC(=O)c1ccc2c(c1)C1C3CCC(C3)C1C(c1ccccc1)N2 (stereo not drawn) | n | 20.6µM | n | n | u | u
COc1ccc(C(=S)N2CCOCC2)cc1OC(=O)c1cccc([N+](=O)[O-])c1 | n | n | n | n | n | n
CCN(CC)c1ccc(/C=N/Nc2nc(C)cc(C)n2)cc1 | n | 23µM | 1µM | 13µM | n | 18µM
Cn1cccc1/C=N/NC(=O)c1ccncc1 | n | n | u | n | n | n
CC1(C(=O)Nc2ccc(Cl)cc2)Cc2c(-c3cccc(C(F)(F)F)c3)ccnc2O1 (stereo not drawn) | n | u | x | x | n | 23µM
Cc1cc(Br)ccc1NC(=O)c1ccc2c(Cl)c3c(nc2c1)CCC3 | n | x | x | x | x | x
COC(=O)c1sccc1S(=O)(=O)Oc1ccc2c(C(F)(F)F)cc(=O)oc2c1 | n | x | x | x | x | x
SMILES | LDHA inh | TDP1 cell CPT | RORgamma inh | Gal4-VP16 FLuc | IL1B secr inh | TDP1 cell noCPT
CCn1cc(C(=O)NCc2ccco2)c(=O)c2cc(S(=O)(=O)N3CCCCCC3)ccc21 | n | 20.6µM | n | u | n | u
CC(C)CC1Nc2ncnc(N3CCN(c4ccccc4)CC3)c2N(Cc2ccc(Cl)cc2)C1=O (stereo not drawn) | n | u | x | x | n | 18µM
COc1ccccc1OCCn1c(CO)nc2ccccc21 | n | n | n | n | n | u
CS(=O)(=O)n1nc(-c2ccco2)nc1NCc1ccccc1Cl | n | u | x | x | x | 18.4µM
Cc1nn(-c2nc3c(c(=O)n(Cc4ccccc4Cl)c(=O)n3C)n2C)c(C)c1C | n | x | x | x | x | x
O=c1c2ccccc2nc2c3ccccc3c(NCc3ccco3)nn12 | n | u | n | n | n | 21µM
CC(CCc1ccccc1)NC(=O)CSc1n[nH]c(-c2ccccc2Cl)n1 (stereo not drawn) | n | u | x | x | x | u
Cc1ccc(CNC(=O)Nc2cn(CC(C)C)c(=O)c3ccccc23)cc1 | n | n | x | x | x | u
Cc1ccc(C(=O)COC(=O)C2C3C=CC(C3)C2C(=O)OCC(=O)c2ccc(C)c(C)c2)cc1C (stereo not drawn) | n | u | u | n | -53 | u
